Rows were chosen to be rich in hits. Some 18% of all compounds tested hit in one or more screens of this group.
HepG2 tox: kills HepG2 cells in TGF-b inhibitor counter-screen | 410,000 tested, 0.76% active | AID 588856 | HepG2 CAGA-GFP viability, ATP luminescence, 18 h | Potency, µM (series often up to 46.1 µM), inactives show at the highest dose activity change, negative = cytotoxicity, actives largely listed as cytotoxic; note: potency is the fitted concentration of half-maximal effect
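HepG2 CAGA-GFP cells (1000/well, DMEM with 1% FBS) received compound, then TGF-beta at 500 pg/mL final, and were incubated 18 hours at 37 degrees C. Viability was read by CellTiter-Glo luminescence. Media-only wells were set as complete cell-killing and DMSO as no toxicity.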
DT40 TDP1 no CPT: qHTS for Inhibitors of human tyrosyl-DNA phosphodiesterase 1 (TDP1): qHTS in cells in absence of CPT | DT40 Tdp1-/- hTDP1 cells, no CPT, ATP luminescence, 48 h | Potency, µM (series often up to 46.2 µM), inactives show at the highest dose activity change, negative = growth inhibition, hits mostly inhibitors | 420,000 tested, 15% active | AID 686978, 2013; note: potency is the fitted concentration of half-maximal effect; % is set by controls: 0 for no effect and ±100 for the full control effect; nearly all actives have a fitted effect of over 55% in size
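Cells were dispensed at 400 per well, compounds added by pin tool, plates incubated ≥48 hr at 37 °C, then CellTiter-Glo added for 30 min at room temperature before luminescence reading. Line: DT40 Tdp1-/- complemented with hTDP1; camptothecin omitted.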
TDP1 inh: inhibitors of human tyrosyl-DNA phosphodiesterase TDP1; Potency, µM (series often up to 130 µM), for inactives: at the highest dose activity change, negative = inhibition, usual class: inhibitors; recombinant TDP1, AlphaScreen DNA substrate cleavage; 350,000 tested, 0.28% active; note: potency is the fitted concentration of half-maximal effect; % is set by controls: 0 for no effect and ±100 for the full control effect; nearly all actives have a fitted effect of over 40% in size
Target sequence (Q9NUW8 whole entry, looked up): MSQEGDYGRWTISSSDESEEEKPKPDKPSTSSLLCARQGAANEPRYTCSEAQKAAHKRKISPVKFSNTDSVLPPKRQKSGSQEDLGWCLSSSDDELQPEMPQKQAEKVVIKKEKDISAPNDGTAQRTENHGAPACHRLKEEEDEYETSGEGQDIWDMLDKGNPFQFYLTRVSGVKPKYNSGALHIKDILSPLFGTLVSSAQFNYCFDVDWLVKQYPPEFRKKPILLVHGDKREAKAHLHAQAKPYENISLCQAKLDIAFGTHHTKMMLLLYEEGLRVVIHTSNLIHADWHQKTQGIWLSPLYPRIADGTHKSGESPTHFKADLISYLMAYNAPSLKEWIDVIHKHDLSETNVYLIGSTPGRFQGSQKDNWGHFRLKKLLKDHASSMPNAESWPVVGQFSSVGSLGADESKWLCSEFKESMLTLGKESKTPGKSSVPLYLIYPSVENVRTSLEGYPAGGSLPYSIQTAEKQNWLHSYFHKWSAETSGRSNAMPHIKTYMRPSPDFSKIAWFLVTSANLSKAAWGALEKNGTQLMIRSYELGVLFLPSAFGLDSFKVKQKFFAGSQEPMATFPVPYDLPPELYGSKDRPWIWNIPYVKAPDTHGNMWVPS
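Tdp1 1 nM final; 15 min RT w/ cpd; substrate 15 nM, 5 min; beads 10 ug/ml, 10 min; AlphaScreen read. Neg ctrl: no enzyme.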
IL1B secr inh: inhibitors of inflammasome signaling (IL-1 beta secretion). AID 743279. THP-1 LPS/ATP IL-1B secretion, AlphaLISA, 16 h; stronger effect = lower value. activity change, % at 57.5 µM. 360,000 tested, 4.7% active; in the data active = activity change below about -50%; inconclusive = mostly about -30% to -49%; note: % is set by controls: 0 for no effect and ±100 for the full control effect
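THP-1 cells pretreated 1 hr with compounds (up to 57.5 uM final), then stimulated with LPS (250 ng/mL final) plus ATP (1.25 mM final); secreted IL-1B measured by AlphaLISA after 16 hr, decreased signal indicating inhibition.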
TDP1 cell CPT: growth inhibition of DT40 Tdp1-/-;hTDP1 cells with camptothecin (screen for TDP1 inhibitors); AID 686979; chicken DT40 Tdp1-/-;hTDP1 cells + 20 nM CPT, ATP luminescence, 48 h; Potency, µM (doses to about 46.2 µM), for inactives: at the highest dose activity change, negative = growth inhibition, most hits filed as inhibitors; 420,000 tested, 12% active; note: potency is the fitted concentration of half-maximal effect; % is set by controls: 0 for no effect and ±100 for the full control effect; nearly all actives have a fitted effect of over 55% in size
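Chicken DT40 Tdp1-/- cells stably complemented with human TDP1 were seeded at 400 cells/well in medium containing 20 nM camptothecin, exposed to pin-transferred compounds, and grown at 37 °C for at least 48 hr. Viability was read as ATP luminescence.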
TGFb inhibitor: TGF-b pathway inhibition; Potency, µM (series often up to 46.1 µM), for inactives: at the top dose activity, negative = inhibition, actives largely listed as inhibitors; 410,000 tested, 1.2% active; AID 588855; HepG2 CAGA-GFP TGF-b/SMAD3 reporter, GFP fluorescence, 18 h; TGF-beta stimulated, 500 pg/mL final; note: potency is the fitted concentration of half-maximal effect; % is set by controls: 0 for no effect and ±100 for the full control effect; nearly all actives have a fitted effect of over 65% in size
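Inhibition of TGF-beta-driven CAGA-GFP reporter expression in HEPG2 cells is measured by cellular GFP fluorescence after 18 h stimulation with 500 pg/mL recombinant TGF-beta in 1% FBS medium at 37 degrees C.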
Numbers without * were called inactive; ? = inconclusive; / = not tested or not shown; [ ] = another dose, or the depositor's remark. Unless noted, calls come from the whole dose curve; as a rule, active = well fitted curve in the direction sought with a large enough effect; inconclusive = small, poorly fitted or top-dose-only effect, or another doubt; inactive = no such curve, though single readings can be large; an effect the other way counts as inactive or inconclusive.

SMILES | HepG2 tox | DT40 TDP1 no CPT | TDP1 inh | IL1B secr inh | TDP1 cell CPT | TGFb inhibitor
Cc1cccnc1NC(=S)Nc1ccc(Cl)c(Cl)c1 | -10.4% | ? | -1.2% | 0.0 | -10.9% | -14.7%
Cc1ccc(-n2ncc(C(=O)N3CCN(c4cccc(C)c4C)CC3)c2C2CCNCC2)c(C)c1 | -83.3% | 16.4µM* | 4.2% | / | 8.2µM* | ?
Cc1cc(Br)ccc1N=C1C(=O)Nc2ccccc21 | -14.3% | -5.9% | / | 28.7 | 7.1% | -15.0%
CSc1ccccc1NC(=O)c1ccccn1 | -4.8% | 2.06µM* | 1.1% | -22.4 | 1.3µM* | -8.1%
Clc1ccc(OCCOCCN2CCc3ccccc3C2)c(Cl)c1 | -27.1% | 23.1µM* | -0.6% | -82.5* | ? | ?
Cc1cc2cc(CN(C(=O)C3CC3)C3CCCC3)c3nnnn3c2cc1C | -12.1% | 20.6µM* | 3.0% | -18.8 | ? | -1.0%
Cc1c(O)c(=O)ccn1Cc1ccccc1 | -14.5% | 18.4µM* | 6.9%[21 µM] | 90.8 | 23.1µM* | -14.7%
O=C(COc1ccccc1C(=O)NCC1CCCO1)Nc1ccc(Cl)cc1Cl (stereo not drawn) | 2.6% | ? | -3.7% | 7.4 | 14.6µM* | 12.2%
Cn1ncc2c(Nc3cccc(F)c3)ncnc21 | -19.3% | -22.5% | 2.6% | / | -29.6% | -8.0%
O=C(NC1CCCC1)C(c1ccccc1)N(Cc1ccco1)C(=O)Cc1cccs1 (stereo not drawn) | -3.4% | ? | 1.7% | -12.9 | ? | -16.3%
CCOC(=O)C1(C)CCCCCN1C(=O)c1ccc(OC)c(C(F)(F)F)c1 (stereo not drawn) | -6.3% | 10.3µM* | / | -6.3 | 23.1µM* | -7.5%
CCOC(=O)C1=C(C)NC2=C(C(=O)C(C(=O)OCC)C(c3ccco3)C2)C1c1ccccc1C (stereo not drawn) | 1.4% | 22.4µM* | / | / | 20µM* | 1.1%
Cc1ccc(S(=O)(=O)Nc2ccc(Br)cc2/C=N/n2cnnc2)cc1 | -21.0% | 29.1µM* | 0.0% | 10.8 | ? | ?
COc1ccc(-c2nc3cnc(N4CCOCC4)nc3n(-c3ccccc3)c2=O)cc1 | / | 3.8% | / | / | -1.7% | /
CN(c1ccc(F)cc1)S(=O)(=O)c1ccc(Cl)c(C(=O)NCC2(N3CCOCC3)CCCCC2)c1 | -2.8% | 7.31µM* | / | ? | 7.31µM* | ?
O=C1NC(=Nc2ccccc2)S/C1=C\c1cccnc1 | -25.9% | -11.2% | 5.5% | -11.3 | -1.3% | -12.6%
CCOc1ccc(-c2c(C(=O)N/N=C/C3CCCCC3)nnn2-c2nonc2N)cc1 | 0.5% | -0.2% | 0.8% | 4.9 | -27.3% | -3.3%
Oc1[nH]c2ccccc2c1N=Nc1nncc2ccccc12 | -35.7% | ? | 3.1% | 11.0 | ? | -16.5%
Cc1ccc(NS(=O)(=O)c2cc3c(cc2Cl)CCC(=O)N3)cc1C | / | / | 0.6% | / | / | /
COc1ccc(NC(=O)CSCc2cc(=O)c3cc(Cl)ccc3[nH]2)cc1 | -34.4% | -29.0% | 2.7% | / | 0.6% | -9.8%
COc1cccc(-n2c(=O)c3c(C)c(C(=O)N(C)C)sc3n(Cc3ccc(F)cc3Cl)c2=O)c1 | -2.7% | 18.4µM* | 4.4% | / | ? | -4.7%
Cc1ccc(Cl)cc1N1CCN(C(=O)c2cn(C)c3ccc(S(=O)(=O)N4CCCC4)cc3c2=O)CC1 | -2.0% | ? | 4.7% | / | ? | 17.3%
Cc1onc(-c2c(F)cccc2Cl)c1C(=O)c1ccccc1O | 5.62µM* | ? | 0.0% | -11.2 | -28.5% | -4.6%
CCNc1ncc2nc(-c3ccccc3)c(=O)n(CCOC)c2n1 | / | -15.1% | / | / | -9.7% | /
Cc1ccc(C)n1-c1nnc(N2CCCC(C(=O)NCc3cccc(Cl)c3)C2)s1 (stereo not drawn) | -38.7% | 11.6µM* | 5.1% | / | 20.6µM* | /
SMILES | HepG2 tox | DT40 TDP1 no CPT | TDP1 inh | IL1B secr inh | TDP1 cell CPT | TGFb inhibitor
CCCCn1nnnc1C(c1cc2ccccc2o1)N(Cc1ccccc1)Cc1ccccc1 (stereo not drawn) | / | 18.4µM* | / | 20.9 | ? | /
CC(OC(=O)c1ccc2ccccc2c1)C(=O)N(C)Cc1ccccc1 (stereo not drawn) | -31.5% | 20.6µM* | -5.5% | 1.9 | ? | -19.6%
CCCNC(=O)C(Cc1ccc(I)cc1)NC(=O)C1CC1 (stereo not drawn) | -2.7% | -19.1% | 1.3% | 21.2 | -18.3% | -5.8%
CC12CCC(=O)N1C(C(=O)Nc1ccc(Cl)c(Cl)c1)CS2 (stereo not drawn) | -14.6% | -26.2% | -3.2% | -50.1* | 14.1% | -16.0%
O=C(O)/C=C/c1cc(F)c(S(=O)(=O)N2CCN(S(=O)(=O)c3ccc4c(c3)OCCO4)CC2)cc1F | / | / | 50.1µM* | / | / | /
CCCCC[C@H](C)N1C[C@@H](COCc2ccccc2)Oc2cc(N3CCC[C@H]3C(N)=O)ccc2S1(=O)=O | / | ? | / | 0.0 | ? | /
COC(=O)c1ccccc1NC(=O)COC(=O)c1ccccc1N=Nc1ccc(N(C)C)cc1 | 0.2% | 16.4µM* | 11.0% | 0.0 | 16.4µM* | -1.2%
CN(C)S(=O)(=O)c1ccc(C(=O)NCCSc2c(-c3ccc(Cl)cc3)[nH]c3ccccc23)cc1 | -17.0% | 5.17µM* | 8.8% | / | 4.11µM* | -13.3%
O=S(=O)(Nc1ccc(Br)cc1)c1cccc2cccnc12 | -21.4% | ? | / | -13.8 | -12.1% | 0.0%
O=C(CSc1c2c(nc3cc(Cl)ccc13)CCCC2)N1CCN(c2ccccc2F)CC1 | -59.0% | 6.51µM* | -1.3% | / | 10.3µM* | ?
COC/C=C/c1cc(F)c(S(=O)(=O)N2CCN(S(=O)(=O)c3ccc4c(c3)OCCO4)CC2)cc1F | / | / | 0.4% | / | / | /
COc1cc(OC)c2c(-c3ccccc3)cc(=O)oc2c1C(CC(=O)N1CCOCC1)c1ccc(N(C)C)cc1 (stereo not drawn) | 0.3% | ? | 22.1% | 3.8 | ? | -8.7%
CN(C)c1ccc(N=Nc2ccccc2C(=O)OCC(=O)N(C)c2ccccc2)cc1 | -4.0% | ? | 3.2% | -3.1 | 20.6µM* | -15.6%
COC(=O)CNc1nc(-c2cccnc2)nc2ccccc12 | 13.2% | -5.9% | 4.2% | -2.7 | -27.2% | 21.6%
Cc1cccc(C(=O)NNC(=O)c2ccccc2O)c1 | -35.0% | 20.6µM* | / | 31.5 | ? | ?

High-throughput results: PubChem BioAssay, National Center for Advancing Translational Sciences (NCATS)
